Potency data for seven compounds are collected here from PubChem BioAssay (NCATS).

The nature of assay [1]: qHTS of pediatric cancer cell lines to identify multiple opportunities for drug repurposing: Primary screen for DAOY cells (AID 1347090). Also: nearly all actives have a fitted effect of over 55% in size. Also: potency is read from the fitted curve at half-maximal effect. The note with it: DAOY medulloblastoma viability, CellTiter-Glo luminescence, 48 h; series mostly up to 46 µM. The gist of the method: (§1)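 Eight- or eleven-point concentration series, 48 h treatment at 37 degrees C in growth media; readout CellTiter-Glo luminescence. Potency and efficacy were taken from the concentration-response curves.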
On the technique in general: In qHTS, concentration-response curves come from the screen itself.

Assay [2] is described as follows: qHTS of pediatric cancer cell lines to identify multiple opportunities for drug repurposing: Primary screen for SK-N-MC cells (AID 1347093). Also: potency is read from the fitted curve at half-maximal effect. The note with it: SK-N-MC viability, CellTiter-Glo luminescence, 48 h; series mostly up to 46 µM. The gist of the method: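 Metabolically active cells were quantified by ATP-dependent luminescence (CellTiter-Glo, 15 min at room temperature) following 48 h treatment. Cells had been plated at 500-1,000 per well and settled for 5 h beforehand.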

Assay [3] in a line: qHTS of pediatric cancer cell lines to identify multiple opportunities for drug repurposing: Primary screen for BT-37 cells (AID 1347094). Also: potency is read from the fitted curve at half-maximal effect. The note with it: BT-37 viability, CellTiter-Glo luminescence, 48 h; series mostly up to 57.3 µM. The gist of the method:
(§2)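 Luminescence from CellTiter-Glo served as readout of metabolically active cells after 48 h compound exposure. Titrations: MIPE 11-point, from 0.78 nM; NPC 8-point, from 0.59 nM (final). Concentration-response curves came straight from the primary screen.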

Assay [4] is described as follows: qHTS of pediatric cancer cell lines to identify multiple opportunities for drug repurposing: Primary screen for SK-N-SH cells (AID 1347098). Also: nearly all actives have a fitted effect of over 65% in size. Also: potency is read from the fitted curve at half-maximal effect. To be noted: SK-N-SH viability, CellTiter-Glo luminescence, 48 h; series mostly up to 57 µM. The gist of the method: (§3)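 Cells (500-1,000/well) rested 5 h, then received compounds for 48 h; metabolically active cells were measured by CellTiter-Glo luminescence. Final concentrations spanned up to 46 µM (MIPE, 11-point) or 0.59 nM-46 µM (NPC, 8-point) in primary screens, 11-point in follow-ups.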

The nature of assay [5]: qHTS of pediatric cancer cell lines to identify multiple opportunities for drug repurposing: Primary screen for LAN-5 cells (AID 1347100). Also: potency is read from the fitted curve at half-maximal effect. To be noted: LAN-5 neuroblastoma viability, CellTiter-Glo luminescence, 48 h; series mostly up to 46 µM. The gist of the method: (§4)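 Cells (500-1,000/well) in growth media were settled 5 h at 37 degrees C, then given compounds for 48 h. Viability was read as CellTiter-Glo luminescence. Primary runs used MIPE at 11 points (0.78 nM-46 µM) and NPC at 8 points (0.59 nM-46 µM); follow-ups used 11 points.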

The nature of assay [6]: qHTS of pediatric cancer cell lines to identify multiple opportunities for drug repurposing: Primary screen for BT-12 cells (AID 1347101). Also: nearly all actives have a fitted effect of over 25% in size. Also: potency is read from the fitted curve at half-maximal effect. The note with it: BT-12 viability, CellTiter-Glo luminescence, 48 h; series mostly up to 57.3 µM. The gist of the method: as §3
Assay [7] in a line: qHTS of pediatric cancer cell lines to identify multiple opportunities for drug repurposing: Primary screen for Rh18 cells (AID 1347102). Also: nearly all actives have a fitted effect of over 65% in size. Also: potency is read from the fitted curve at half-maximal effect. To be noted: Rh18 rhabdomyosarcoma viability, CellTiter-Glo luminescence, 48 h; series mostly up to 46 µM. The gist of the method:
as §4

Assay [8] in a line: qHTS of pediatric cancer cell lines to identify multiple opportunities for drug repurposing: Primary screen for OHS-50 cells (AID 1347103). Also: nearly all actives have a fitted effect of over 40% in size. Also: potency is read from the fitted curve at half-maximal effect. To be noted: OHS-50 osteosarcoma viability, CellTiter-Glo luminescence, 48 h; series mostly up to 57.3 µM. The gist of the method: as §3
Assay [9] in a line: qHTS of pediatric cancer cell lines to identify multiple opportunities for drug repurposing: Primary screen for MG 63 (6-TG R) cells (AID 1347105). Also: nearly all actives have a fitted effect of over 50% in size. Also: potency is read from the fitted curve at half-maximal effect. The note with it: MG 63 (6-TG R) viability, CellTiter-Glo, 48 h; series mostly up to 46 µM. The gist of the method: as §2
Assay [10] deals with Nucleoprotein (Lymphocytic choriomeningitis virus (strain Armstrong)) (UniProt P09992). Briefly: qHTS for Inhibitors of the Functional Ribonucleoprotein Complex (vRNP) of Lymphocytic Choriomeningitis Arenaviruses (LCMV): LCMV Primary Screen - GLuc reporter signal (AID 1347086; calls by dose curve; also: nearly all actives have a fitted effect of over 70% in size; also: potency is read from the fitted curve at half-maximal effect). The note with it: LCMV minigenome vRNP cell assay, Gaussia luciferase reporter; series mostly up to 57.5 µM.
Nucleoprotein (Lymphocytic choriomeningitis virus (strain Armstrong)), sequence (P09992 whole entry, looked up): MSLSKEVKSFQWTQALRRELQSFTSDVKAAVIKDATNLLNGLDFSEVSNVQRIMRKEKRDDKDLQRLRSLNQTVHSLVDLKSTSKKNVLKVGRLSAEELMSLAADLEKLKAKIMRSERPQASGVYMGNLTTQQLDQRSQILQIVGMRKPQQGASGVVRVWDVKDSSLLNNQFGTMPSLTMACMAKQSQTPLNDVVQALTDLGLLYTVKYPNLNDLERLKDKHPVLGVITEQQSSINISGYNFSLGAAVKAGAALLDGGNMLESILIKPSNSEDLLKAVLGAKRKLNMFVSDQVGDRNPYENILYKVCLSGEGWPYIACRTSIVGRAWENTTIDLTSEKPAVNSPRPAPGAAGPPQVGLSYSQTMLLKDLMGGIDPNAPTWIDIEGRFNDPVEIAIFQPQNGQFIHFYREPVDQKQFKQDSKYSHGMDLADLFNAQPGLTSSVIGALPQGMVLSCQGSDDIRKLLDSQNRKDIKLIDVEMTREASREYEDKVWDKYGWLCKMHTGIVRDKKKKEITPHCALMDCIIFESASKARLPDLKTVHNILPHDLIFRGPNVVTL

Assay [11] can be described thus: qHTS of pediatric cancer cell lines to identify multiple opportunities for drug repurposing: Primary screen for TC32 cells (AID 1347089). Also: nearly all actives have a fitted effect of over 60% in size. Also: potency is read from the fitted curve at half-maximal effect. The note with it: TC32 Ewing sarcoma viability, CellTiter-Glo luminescence, 48 h; series mostly up to 45.8 µM. The gist of the method: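 Luminescent CellTiter-Glo read-out of metabolically active TC32 cells after 48 h compound exposure. Primary: MIPE 11-point, 0.78 nM–46 µM; NPC 8-point, 0.59 nM–46 µM. Confirmatory: 11-point dilutions.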

Assay [12] is described as follows: qHTS of pediatric cancer cell lines to identify multiple opportunities for drug repurposing: Primary screen for SJ-GBM2 cells (AID 1347091). Also: potency is read from the fitted curve at half-maximal effect. To be noted: SJ-GBM2 viability, CellTiter-Glo luminescence, 48 h; series mostly up to 46 µM. The gist of the method: as §1
A short description of assay [13]: qHTS of pediatric cancer cell lines to identify multiple opportunities for drug repurposing: Primary screen for A673 cells (AID 1347092). Also: nearly all actives have a fitted effect of over 45% in size. Also: potency is read from the fitted curve at half-maximal effect. The note with it: A673 Ewing sarcoma viability, CellTiter-Glo ATP luminescence, 48 h; series mostly up to 46 µM. The gist of the method:
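A673 cells (500-1,000 cells/well in growth media) were pre-incubated 5 h at 37 degrees C, then exposed to compounds for 48 h. Viability was read as CellTiter-Glo luminescence; concentration-response curves came directly from the primary screen.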

Assay [14] can be described thus: qHTS of pediatric cancer cell lines to identify multiple opportunities for drug repurposing: Primary screen for NB-EBc1 cells (AID 1347095). Also: potency is read from the fitted curve at half-maximal effect. To be noted: NB-EBc1 neuroblastoma viability, CellTiter-Glo luminescence, 48 h; series mostly up to 46 µM. The gist of the method:
as §2

Assay [15] can be described thus: qHTS of pediatric cancer cell lines to identify multiple opportunities for drug repurposing: Primary screen for Saos-2 cells (AID 1347097). Also: nearly all actives have a fitted effect of over 40% in size. Also: potency is read from the fitted curve at half-maximal effect. The note with it: Saos-2 viability, CellTiter-Glo ATP luminescence, 48 h; series mostly up to 46 µM. The gist of the method:
as §2

The nature of assay [16]: qHTS of pediatric cancer cell lines to identify multiple opportunities for drug repurposing: Primary screen for NB1643 cells (AID 1347099). Also: nearly all actives have a fitted effect of over 50% in size. Also: potency is read from the fitted curve at half-maximal effect. The note with it: NB1643 neuroblastoma viability, CellTiter-Glo luminescence, 48 h; series mostly up to 46 µM. The gist of the method: as §2
Assay [17] can be described thus: qHTS of pediatric cancer cell lines to identify multiple opportunities for drug repurposing: Primary screen for RD cells (AID 1347104). Also: nearly all actives have a fitted effect of over 55% in size. Also: potency is read from the fitted curve at half-maximal effect. To be noted: RD rhabdomyosarcoma viability, CellTiter-Glo luminescence, 48 h; series mostly up to 46 µM. The gist of the method:
as §2

Assay [18] is described as follows: qHTS of pediatric cancer cell lines to identify multiple opportunities for drug repurposing: Primary screen for U-2 OS cells (AID 1347096). Also: nearly all actives have a fitted effect of over 50% in size. Also: potency is read from the fitted curve at half-maximal effect. The note with it: U-2 OS viability, CellTiter-Glo luminescence, 48 h; series mostly up to 46 µM. The gist of the method:
as §4

A short description of assay [19]: qHTS of pediatric cancer cell lines to identify multiple opportunities for drug repurposing: Primary screen for control Hh wild type fibroblast cells (AID 1347106).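 Also: a drop in luminescence marks cytotoxicity and a rise apparent proliferation; nearly all actives have a fitted effect of over 55% in size.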 The note with it: Hh wild-type fibroblast viability, CellTiter-Glo luminescence, 48 h; series mostly up to 46 µM. The gist of the method: as §4

Structures are written as SMILES. Results filed as inconclusive are left out. The source made the active and inactive calls. Unless noted, calls follow the shape of the dose curve; as a rule, active = well fitted curve in the direction sought with a large enough effect; inconclusive = small, poorly fitted or top-dose-only effect, or another doubt; inactive = no such curve, though single readings can be large; an effect the other way counts as inactive or inconclusive.

In the case of `CCCCCCCCCCCCCCCC[N+](C)(C)C`, the Potency in assay [1] is 13300 nM (active); in [2], 5310 nM (active); in assay [3], 15500 nM (active); in assay [4], 17200 nM (active); in assay [5], 23700 nM (active); in assay [6], 7770 nM (active). Also, the results for the Potency in assay [7], in [8] and in assay [9] were 5310 nM (active), 3890 nM (active) and 21100 nM (active), respectively.

With `CC1=C(O)C(=O)C=C2C1=CC=C1[C@@]2(C)CC[C@@]2(C)[C@@H]3C[C@](C)(C(=O)O)CC[C@]3(C)CC[C@]12C`, the Potency in assay [10] was 7690 nM (active); in [11], 7390 nM (active); in [1], 935 nM (active); in [12], 935 nM (active); in [13], 1180 nM (active); in [2] it was 833 nM (active). For the same compound, the Potency in assay [3] was 4850 nM (active); in assay [14] it was 743 nM (active); in assay [15], 2350 nM (active); in assay [4] it was 3040 nM (active); in assay [16], 1660 nM (active); in [5], 1870 nM (active). Besides, the Potency is 2730 nM (active) in assay [6], 1870 nM (active) in assay [7], 1320 nM (active) in assay [17] and 935 nM (active) in assay [9].

With `O=[N+]([O-])c1cc([N+](=O)[O-])c2ccccc2c1`, the Potency result in assay [10], in assay [11], in assay [1], in assay [12], in assay [13] and in [3] was “inactive” throughout. Also, the Potency result in assay [18], in assay [15], in assay [4], in [16], in assay [5] and in assay [6] was “inactive” each time. For the same compound, the Potency result in assay [7], in assay [8], in assay [17], in assay [9] and in [19] was “inactive” each time. Further, the Potency in assay [2] is 10900 nM (active).

Consider `CC1(C)CC/C(=C/c2ccc(Cl)cc2)C1(O)Cn1cncn1` (centres undefined), for which the Potency entry in assay [11], in assay [1], in assay [13], in assay [2], in assay [3] and in [14] was “inactive” each time. The Potency result in assay [18], in assay [16], in assay [6], in assay [7], in [17] and in [19] was “inactive” in each case.

As for `NC(=O)c1ccc(-c2nc(-c3ccc4c(c3)OCCO4)c(-c3ccccn3)[nH]2)cc1`, the Potency result in [10] was “inactive”.

In the case of `COC[C@H]1OC(=O)c2coc3c2[C@@]1(C)C1=C(C3=O)[C@@H]2CC[C@H](O)[C@@]2(C)C[C@@H]1OC(C)=O`, the Potency entry in [11] and in assay [19] was “inactive” each time. For the same compound, the Potency in assay [1] was 14800 nM (active); in [12] it was 469 nM (active); in assay [13] it was 9350 nM (active); in assay [2] it was 296 nM (active); in assay [3], 6850 nM (active); in assay [14], 526 nM (active). Moreover, the Potency in [15] is 2090 nM (active); in assay [4] it was 27100 nM (active); in assay [5], 2640 nM (active); in [7] it was 4690 nM (active); in assay [17] it was 14800 nM (active); in assay [9] it was 1870 nM (active).

As for `CC(=O)[O][Hg][c]1ccccc1`, the Potency in [11] is 1870 nM (active); in assay [1] it was 1680 nM (active); in assay [13], 106 nM (active); in assay [2], 531 nM (active); in [3], 2190 nM (active); in assay [14], 21100 nM (active). Also, the Potency was 2660 nM (active) in assay [18]; 668 nM (active) in assay [15]; 970 nM (active) in assay [4]; 1190 nM (active) in assay [16]; 3470 nM (active) in assay [6]; 2660 nM (active) in [7]. In addition, the results for the Potency in assay [17] and in [9] were 944 nM (active) and 2660 nM (active), respectively.
